Results filed as inconclusive are left out. Unmarked numbers belong to inactive results. The call rests on the fitted dose curve; in most records, active means well fitted cell-killing curve with a large enough effect; inconclusive means small, poorly fitted or top-dose-only effect; inactive means flat fitted curve, though single readings scatter.
experiment: qHTS of pediatric cancer cell lines to identify multiple opportunities for drug repurposing: Primary screen for BT-37 cells (AID 1347094); conditions: BT-37 viability, CellTiter-Glo luminescence, 48 h; series mostly up to 57.3 µM; activity change, negative = cytotoxic: at the top concentration;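 further: plate controls were DMSO for no effect and bortezomib for full effect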
Method in brief: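 Quantitative HTS format: each compound titrated (MIPE 11 points from 0.78 nM, NPC 8 points from 0.59 nM) onto cells plated 5 hours earlier. After 48 h at 37 degrees C, CellTiter-Glo luminescence was recorded.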

Structure (SMILES)	activity change, negative = cytotoxic
CC(=O)NC(Cc1ccccc1)C(=O)O (centres undefined)	-0.713%
CS(=O)(=O)c1ccc([C@@H](O)[C@@H](CF)NC(=O)C(Cl)Cl)cc1	-12.2%
Nc1nc2c(ncn2CCC(CO)CO)c(=O)[nH]1	3.24%
Cc1cccc(Nc2cc(Cl)nc(SCC(=O)O)n2)c1C	13.8%
O=C(O)c1ccccn1	3.32%
COc1ccccc1O	18% [at 116 µM]
Cc1c(Cl)cccc1Nc1ccccc1C(=O)O	3.73%
N[C@@H](CSSC[C@H](N)C(=O)O)C(=O)O	3.9% [at 0.745 µM]
CCCCCCCCCCCCOS(=O)(=O)O	13%
C[C@@H]1CN(c2c(F)c(F)c3c(=O)c(C(=O)O)cn(C4CC4)c3c2F)C[C@H](C)N1	18.2% [at 20.1 µM]
O=C(O)CC(O)C(=O)O (centres undefined)	6.09%
CCCCN1CCCC[C@H]1C(=O)Nc1c(C)cccc1C	-12.7%
CN(C)CCCO[C@@H]1[C@H]2OC(C)(C)O[C@H]2O[C@@H]1C(O)CO (some centres undefined)	16.6%
O=c1cc[nH]c(=S)[nH]1	1.77%
Nc1ccc(S(=O)(=O)Nc2ccccc2)cc1	5.56%
O=c1cc(CO)occ1O	6.05%
COc1cc(C)c(Cc2cnc(N)nc2N)cc1OC	4.14%
CC(C)(C)C(=O)C(Oc1ccc(Cl)cc1)n1ccnc1 (centres undefined)	0.221%
COc1cc2[nH]c(=O)[nH]c(=O)c2cc1OC	14.7%
CCC(=O)Nc1ccc(O)cc1	9.13%
CC1(C)[C@@H]2CC[C@@]1(C)C(=O)C2	15%
CN1CCOC(c2ccccc2)c2ccccc2C1 (centres undefined)	4.15%
CCN(CC)C(=O)Nc1ccc(OCC(O)CNC(C)(C)C)c(C(C)=O)c1 (centres undefined)	16.7%
CCCCOc1cc(C(=O)OCCN(CC)CC)ccc1N	-10.6%

Source: PubChem BioAssay (NCATS)
